According to ChEMBL document CHEMBL1961873, “Compounds: GSK PKIS; Assays: Nanosyn kinase panel” (2012):

Legend:
[1] = molecular target: High affinity nerve growth factor receptor (Homo sapiens) (UniProt P04629); details: at 1 µM;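 further: each value is the mean percent inhibition of TRKA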
[2] = molecular target: BDNF/NT-3 growth factors receptor (Homo sapiens) (UniProt Q16620); details: at 0.1 µM
[3] = molecular target: BDNF/NT-3 growth factors receptor (Homo sapiens) (UniProt Q16620); details: at 1 µM
[4] = molecular target: NT-3 growth factor receptor (Homo sapiens) (UniProt Q16288); details: at 0.1 µM
[5] = molecular target: NT-3 growth factor receptor (Homo sapiens) (UniProt Q16288); details: at 1 µM
[6] = molecular target: T1, Tyrosine-protein kinase TXK (Homo sapiens) (UniProt P42681); details: at 0.1 µM
T1 sequence (whole entry): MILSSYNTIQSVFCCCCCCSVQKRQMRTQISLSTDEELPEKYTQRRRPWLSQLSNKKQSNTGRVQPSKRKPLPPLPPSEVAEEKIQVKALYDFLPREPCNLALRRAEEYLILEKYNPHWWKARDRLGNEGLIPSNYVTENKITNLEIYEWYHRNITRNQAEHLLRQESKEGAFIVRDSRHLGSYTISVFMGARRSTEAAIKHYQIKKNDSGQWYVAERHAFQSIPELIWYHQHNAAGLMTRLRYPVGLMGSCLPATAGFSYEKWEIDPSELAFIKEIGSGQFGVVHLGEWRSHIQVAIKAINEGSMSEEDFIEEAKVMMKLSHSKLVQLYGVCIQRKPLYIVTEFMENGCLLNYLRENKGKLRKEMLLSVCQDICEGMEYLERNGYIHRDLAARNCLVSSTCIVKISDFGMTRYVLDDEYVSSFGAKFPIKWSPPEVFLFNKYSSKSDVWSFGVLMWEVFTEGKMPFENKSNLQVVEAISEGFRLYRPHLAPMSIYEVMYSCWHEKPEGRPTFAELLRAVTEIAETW

[7] = molecular target: T1, Tyrosine-protein kinase TXK (Homo sapiens); details: at 1 µM
[8] = molecular target: Non-receptor tyrosine-protein kinase TYK2 (Homo sapiens) (UniProt P29597); details: at 0.1 µM;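 further: each value is a mean of the inhibition readings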
[9] = molecular target: T2, Dual specificity protein kinase TTK (Homo sapiens) (UniProt P33981); details: at 1 µM;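 further: reported figures are mean TTK inhibition at 1 µM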
T2 sequence (whole entry): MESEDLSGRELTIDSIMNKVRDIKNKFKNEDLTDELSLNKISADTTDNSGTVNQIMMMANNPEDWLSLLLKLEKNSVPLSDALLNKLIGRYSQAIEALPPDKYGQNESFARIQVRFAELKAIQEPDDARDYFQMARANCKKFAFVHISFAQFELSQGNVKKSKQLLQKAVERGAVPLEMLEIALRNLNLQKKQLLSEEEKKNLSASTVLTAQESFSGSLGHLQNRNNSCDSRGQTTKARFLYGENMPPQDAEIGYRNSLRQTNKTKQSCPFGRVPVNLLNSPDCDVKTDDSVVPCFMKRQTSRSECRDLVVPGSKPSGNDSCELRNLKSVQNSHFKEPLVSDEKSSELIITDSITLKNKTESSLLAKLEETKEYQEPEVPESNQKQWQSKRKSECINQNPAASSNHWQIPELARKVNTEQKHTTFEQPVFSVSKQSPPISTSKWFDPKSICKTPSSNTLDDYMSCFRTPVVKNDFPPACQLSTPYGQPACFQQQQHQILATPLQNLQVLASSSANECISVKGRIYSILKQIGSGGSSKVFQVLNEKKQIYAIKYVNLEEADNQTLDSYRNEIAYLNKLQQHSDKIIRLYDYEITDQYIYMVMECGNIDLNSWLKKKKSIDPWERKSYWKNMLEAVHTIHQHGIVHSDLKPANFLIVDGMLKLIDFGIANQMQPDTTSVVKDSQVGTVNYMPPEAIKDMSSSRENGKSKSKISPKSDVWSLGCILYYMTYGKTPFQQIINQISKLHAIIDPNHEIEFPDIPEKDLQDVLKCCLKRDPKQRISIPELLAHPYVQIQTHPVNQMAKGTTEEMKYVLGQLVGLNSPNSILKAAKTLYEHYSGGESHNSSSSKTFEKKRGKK

[10] = molecular target: T3, Aurora kinase A (Homo sapiens) (UniProt O14965); details: at 0.1 µM
T3 sequence (whole entry): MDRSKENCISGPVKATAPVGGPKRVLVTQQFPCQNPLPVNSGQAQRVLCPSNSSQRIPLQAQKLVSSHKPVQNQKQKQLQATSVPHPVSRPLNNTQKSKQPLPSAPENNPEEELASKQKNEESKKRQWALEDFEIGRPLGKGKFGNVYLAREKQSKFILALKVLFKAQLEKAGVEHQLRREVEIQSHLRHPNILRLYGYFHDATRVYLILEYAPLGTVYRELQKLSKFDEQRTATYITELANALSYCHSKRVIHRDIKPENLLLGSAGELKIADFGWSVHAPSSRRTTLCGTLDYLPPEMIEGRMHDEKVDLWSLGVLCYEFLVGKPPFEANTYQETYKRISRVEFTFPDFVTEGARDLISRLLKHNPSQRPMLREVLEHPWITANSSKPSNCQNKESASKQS

[11] = molecular target: T3, Aurora kinase A (Homo sapiens); details: at 1 µM
[12] = molecular target: Aurora kinase B (Homo sapiens) (UniProt Q96GD4); details: at 0.1 µM
[13] = molecular target: Aurora kinase B (Homo sapiens) (UniProt Q96GD4); details: at 1 µM
[14] = molecular target: T4, Aurora kinase C (Homo sapiens) (UniProt Q9UQB9); details: at 0.1 µM
T4 sequence (whole entry): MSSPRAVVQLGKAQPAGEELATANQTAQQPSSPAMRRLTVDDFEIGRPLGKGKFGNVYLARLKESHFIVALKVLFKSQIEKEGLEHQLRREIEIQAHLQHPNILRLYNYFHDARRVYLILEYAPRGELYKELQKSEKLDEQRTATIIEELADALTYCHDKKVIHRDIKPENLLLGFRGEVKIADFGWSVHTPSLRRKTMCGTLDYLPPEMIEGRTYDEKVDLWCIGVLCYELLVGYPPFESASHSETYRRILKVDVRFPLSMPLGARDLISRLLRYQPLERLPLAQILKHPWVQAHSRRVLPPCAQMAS

[15] = molecular target: T4, Aurora kinase C (Homo sapiens); details: at 1 µM
[16] = molecular target: Serine/threonine-protein kinase 10 (Homo sapiens) (UniProt O94804); details: at 0.1 µM
[17] = molecular target: Serine/threonine-protein kinase 10 (Homo sapiens) (UniProt O94804); details: at 1 µM
[18] = molecular target: T5, Mitogen-activated protein kinase kinase kinase kinase 2 (Homo sapiens) (UniProt Q12851); details: at 0.1 µM
T5 sequence (whole entry): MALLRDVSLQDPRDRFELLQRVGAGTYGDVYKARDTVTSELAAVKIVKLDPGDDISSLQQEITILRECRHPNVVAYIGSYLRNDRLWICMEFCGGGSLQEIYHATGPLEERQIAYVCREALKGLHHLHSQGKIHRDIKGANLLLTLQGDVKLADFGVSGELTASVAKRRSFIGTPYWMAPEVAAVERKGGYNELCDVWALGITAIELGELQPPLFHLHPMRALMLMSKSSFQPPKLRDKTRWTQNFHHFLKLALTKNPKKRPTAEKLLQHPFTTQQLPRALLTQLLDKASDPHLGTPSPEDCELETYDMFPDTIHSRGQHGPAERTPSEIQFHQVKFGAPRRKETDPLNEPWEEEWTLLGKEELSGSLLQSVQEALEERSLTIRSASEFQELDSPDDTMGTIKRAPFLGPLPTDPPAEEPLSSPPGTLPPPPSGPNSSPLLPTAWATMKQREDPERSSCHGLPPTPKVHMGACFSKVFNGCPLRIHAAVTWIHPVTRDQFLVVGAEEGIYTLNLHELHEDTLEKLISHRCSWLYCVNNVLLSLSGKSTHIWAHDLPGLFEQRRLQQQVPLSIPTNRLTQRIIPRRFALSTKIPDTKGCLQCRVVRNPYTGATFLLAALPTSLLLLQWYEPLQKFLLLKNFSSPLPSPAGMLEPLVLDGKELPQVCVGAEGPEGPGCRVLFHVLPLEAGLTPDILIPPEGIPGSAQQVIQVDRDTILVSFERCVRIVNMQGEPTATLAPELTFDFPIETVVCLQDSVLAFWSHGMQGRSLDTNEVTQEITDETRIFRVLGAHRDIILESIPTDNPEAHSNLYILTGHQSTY

[19] = molecular target: T5, Mitogen-activated protein kinase kinase kinase kinase 2 (Homo sapiens); details: at 1 µM
[20] = molecular target: Mitogen-activated protein kinase kinase kinase kinase 4 (Homo sapiens) (UniProt O95819); details: at 0.1 µM
Chain of Mitogen-activated protein kinase kinase kinase kinase 4 (Homo sapiens) (O95819 2-1239 limits assumed): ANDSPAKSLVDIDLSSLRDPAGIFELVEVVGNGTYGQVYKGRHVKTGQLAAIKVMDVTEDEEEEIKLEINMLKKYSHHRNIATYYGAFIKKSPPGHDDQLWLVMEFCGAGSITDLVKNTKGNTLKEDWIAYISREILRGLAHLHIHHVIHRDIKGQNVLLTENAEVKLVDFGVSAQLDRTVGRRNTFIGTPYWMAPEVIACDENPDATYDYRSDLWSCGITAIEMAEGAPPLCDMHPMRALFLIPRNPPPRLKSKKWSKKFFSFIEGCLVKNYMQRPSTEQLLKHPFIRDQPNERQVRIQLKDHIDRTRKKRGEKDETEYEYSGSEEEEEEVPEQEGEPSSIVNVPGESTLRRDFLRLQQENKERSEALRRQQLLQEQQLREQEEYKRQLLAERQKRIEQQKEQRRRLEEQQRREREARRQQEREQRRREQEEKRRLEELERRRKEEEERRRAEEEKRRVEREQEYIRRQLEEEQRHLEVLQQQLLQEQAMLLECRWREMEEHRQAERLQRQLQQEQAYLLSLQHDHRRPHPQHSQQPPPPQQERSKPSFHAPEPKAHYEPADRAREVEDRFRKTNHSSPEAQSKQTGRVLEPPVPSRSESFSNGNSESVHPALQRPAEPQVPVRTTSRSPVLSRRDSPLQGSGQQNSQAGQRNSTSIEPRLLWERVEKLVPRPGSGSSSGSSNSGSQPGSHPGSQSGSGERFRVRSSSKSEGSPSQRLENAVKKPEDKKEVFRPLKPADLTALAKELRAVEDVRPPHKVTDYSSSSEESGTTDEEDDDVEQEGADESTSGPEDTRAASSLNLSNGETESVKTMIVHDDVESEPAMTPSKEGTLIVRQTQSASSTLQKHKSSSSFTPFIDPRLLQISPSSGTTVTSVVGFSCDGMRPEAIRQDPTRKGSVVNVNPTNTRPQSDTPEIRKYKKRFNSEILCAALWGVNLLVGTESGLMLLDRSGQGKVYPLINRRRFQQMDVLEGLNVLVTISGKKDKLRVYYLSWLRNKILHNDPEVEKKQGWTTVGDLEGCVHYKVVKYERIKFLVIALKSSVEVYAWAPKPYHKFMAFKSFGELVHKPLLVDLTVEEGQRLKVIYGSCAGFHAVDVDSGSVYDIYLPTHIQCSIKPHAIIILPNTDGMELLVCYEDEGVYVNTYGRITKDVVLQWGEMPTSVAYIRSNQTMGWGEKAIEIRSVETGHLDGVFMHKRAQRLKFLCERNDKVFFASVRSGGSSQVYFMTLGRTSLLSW

Chain of Non-receptor tyrosine-protein kinase TYK2 (Homo sapiens) (P29597 whole entry): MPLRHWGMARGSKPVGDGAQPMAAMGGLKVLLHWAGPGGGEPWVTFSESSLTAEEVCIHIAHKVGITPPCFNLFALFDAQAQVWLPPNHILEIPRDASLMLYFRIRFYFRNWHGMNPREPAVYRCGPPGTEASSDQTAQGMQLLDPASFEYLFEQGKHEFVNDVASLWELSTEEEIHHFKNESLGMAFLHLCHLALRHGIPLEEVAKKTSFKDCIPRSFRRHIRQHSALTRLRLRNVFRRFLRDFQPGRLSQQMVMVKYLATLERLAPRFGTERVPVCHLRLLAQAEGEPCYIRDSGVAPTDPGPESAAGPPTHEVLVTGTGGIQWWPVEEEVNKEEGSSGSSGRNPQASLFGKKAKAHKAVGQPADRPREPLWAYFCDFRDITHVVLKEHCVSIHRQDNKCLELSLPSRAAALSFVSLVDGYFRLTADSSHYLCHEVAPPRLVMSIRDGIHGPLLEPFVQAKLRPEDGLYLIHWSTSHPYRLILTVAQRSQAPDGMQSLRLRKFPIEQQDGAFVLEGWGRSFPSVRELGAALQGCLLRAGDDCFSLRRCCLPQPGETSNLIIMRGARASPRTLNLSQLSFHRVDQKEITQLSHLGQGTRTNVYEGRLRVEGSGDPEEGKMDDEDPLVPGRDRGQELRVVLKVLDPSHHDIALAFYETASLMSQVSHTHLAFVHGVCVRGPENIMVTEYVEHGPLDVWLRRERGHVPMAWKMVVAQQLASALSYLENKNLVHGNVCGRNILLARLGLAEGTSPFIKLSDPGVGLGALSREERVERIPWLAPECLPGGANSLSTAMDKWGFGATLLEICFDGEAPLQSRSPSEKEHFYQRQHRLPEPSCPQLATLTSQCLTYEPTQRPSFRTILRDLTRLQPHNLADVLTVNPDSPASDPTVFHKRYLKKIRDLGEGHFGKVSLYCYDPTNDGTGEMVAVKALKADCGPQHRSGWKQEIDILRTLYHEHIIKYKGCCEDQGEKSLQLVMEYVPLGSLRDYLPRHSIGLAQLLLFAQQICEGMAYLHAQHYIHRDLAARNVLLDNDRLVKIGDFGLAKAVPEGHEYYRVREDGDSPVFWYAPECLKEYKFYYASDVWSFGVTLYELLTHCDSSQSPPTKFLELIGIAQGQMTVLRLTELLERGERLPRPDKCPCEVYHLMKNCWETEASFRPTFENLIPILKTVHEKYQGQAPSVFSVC
Chain of BDNF/NT-3 growth factors receptor (Homo sapiens) (Q16620 32-822 limits assumed): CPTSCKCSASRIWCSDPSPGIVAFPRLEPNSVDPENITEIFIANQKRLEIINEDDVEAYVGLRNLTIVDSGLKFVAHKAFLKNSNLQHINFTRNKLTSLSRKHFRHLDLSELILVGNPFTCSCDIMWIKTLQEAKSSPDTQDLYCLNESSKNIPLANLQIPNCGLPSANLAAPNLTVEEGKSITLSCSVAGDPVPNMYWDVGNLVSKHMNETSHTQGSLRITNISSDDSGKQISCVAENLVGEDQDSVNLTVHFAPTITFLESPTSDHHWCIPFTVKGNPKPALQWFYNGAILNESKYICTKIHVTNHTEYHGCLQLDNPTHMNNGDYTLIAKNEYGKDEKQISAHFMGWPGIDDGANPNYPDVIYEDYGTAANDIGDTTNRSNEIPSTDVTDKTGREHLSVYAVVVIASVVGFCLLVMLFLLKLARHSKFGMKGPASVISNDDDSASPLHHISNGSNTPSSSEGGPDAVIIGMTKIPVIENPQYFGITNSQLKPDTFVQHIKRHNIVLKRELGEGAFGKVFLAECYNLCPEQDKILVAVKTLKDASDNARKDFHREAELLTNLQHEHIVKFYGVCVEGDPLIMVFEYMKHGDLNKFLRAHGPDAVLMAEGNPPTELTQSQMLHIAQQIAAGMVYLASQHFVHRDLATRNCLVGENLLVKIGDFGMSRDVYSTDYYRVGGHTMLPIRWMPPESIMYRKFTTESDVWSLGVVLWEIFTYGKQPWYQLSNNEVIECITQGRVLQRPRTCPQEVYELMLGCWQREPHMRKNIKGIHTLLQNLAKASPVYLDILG
Chain of High affinity nerve growth factor receptor (Homo sapiens) (P04629 33-796 limits assumed): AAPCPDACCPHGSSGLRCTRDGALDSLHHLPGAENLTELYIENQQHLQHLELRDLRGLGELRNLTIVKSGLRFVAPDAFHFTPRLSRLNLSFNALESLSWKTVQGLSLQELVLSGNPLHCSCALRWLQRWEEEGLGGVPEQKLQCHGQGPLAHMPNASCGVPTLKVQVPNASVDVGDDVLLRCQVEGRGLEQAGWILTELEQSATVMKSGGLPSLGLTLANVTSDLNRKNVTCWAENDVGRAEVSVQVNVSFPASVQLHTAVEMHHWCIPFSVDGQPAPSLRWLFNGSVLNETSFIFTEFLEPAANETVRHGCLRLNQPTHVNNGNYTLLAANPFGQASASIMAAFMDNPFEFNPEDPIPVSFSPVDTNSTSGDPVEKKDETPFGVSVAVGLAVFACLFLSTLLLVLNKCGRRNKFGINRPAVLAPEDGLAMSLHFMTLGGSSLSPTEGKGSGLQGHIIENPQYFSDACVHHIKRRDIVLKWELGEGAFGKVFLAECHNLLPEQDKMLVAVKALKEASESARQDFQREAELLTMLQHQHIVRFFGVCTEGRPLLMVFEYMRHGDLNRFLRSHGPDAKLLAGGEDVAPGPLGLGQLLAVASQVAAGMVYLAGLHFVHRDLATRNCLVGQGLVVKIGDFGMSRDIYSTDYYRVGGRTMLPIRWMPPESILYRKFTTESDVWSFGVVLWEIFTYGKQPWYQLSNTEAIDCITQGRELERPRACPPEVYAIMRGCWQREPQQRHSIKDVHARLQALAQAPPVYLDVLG
Chain of Serine/threonine-protein kinase 10 (Homo sapiens) (O94804 whole entry, looked up): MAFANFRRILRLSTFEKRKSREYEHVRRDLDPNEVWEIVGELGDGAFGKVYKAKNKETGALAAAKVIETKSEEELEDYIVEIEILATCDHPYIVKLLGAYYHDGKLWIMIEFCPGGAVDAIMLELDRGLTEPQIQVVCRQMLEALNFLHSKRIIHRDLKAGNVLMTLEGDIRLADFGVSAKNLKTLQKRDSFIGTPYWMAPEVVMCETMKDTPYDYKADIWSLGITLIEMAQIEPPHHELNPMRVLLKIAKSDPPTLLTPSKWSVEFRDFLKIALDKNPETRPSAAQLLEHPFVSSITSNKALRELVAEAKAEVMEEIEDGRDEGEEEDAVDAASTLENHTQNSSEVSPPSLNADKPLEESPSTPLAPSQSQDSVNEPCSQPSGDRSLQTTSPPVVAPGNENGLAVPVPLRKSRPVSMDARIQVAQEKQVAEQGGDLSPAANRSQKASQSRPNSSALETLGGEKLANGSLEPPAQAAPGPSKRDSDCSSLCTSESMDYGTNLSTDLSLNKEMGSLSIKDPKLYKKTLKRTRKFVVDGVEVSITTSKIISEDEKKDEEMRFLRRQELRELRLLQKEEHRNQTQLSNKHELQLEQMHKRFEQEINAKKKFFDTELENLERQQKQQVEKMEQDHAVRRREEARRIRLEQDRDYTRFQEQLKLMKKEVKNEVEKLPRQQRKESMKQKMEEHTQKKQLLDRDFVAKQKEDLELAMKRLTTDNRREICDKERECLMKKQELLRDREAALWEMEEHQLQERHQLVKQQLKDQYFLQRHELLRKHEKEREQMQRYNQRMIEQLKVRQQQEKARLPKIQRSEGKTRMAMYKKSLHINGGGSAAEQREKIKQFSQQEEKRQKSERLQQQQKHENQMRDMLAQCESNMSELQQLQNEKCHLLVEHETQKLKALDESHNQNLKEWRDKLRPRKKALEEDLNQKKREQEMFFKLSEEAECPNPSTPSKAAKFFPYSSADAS

Row | Structure (SMILES) | inhibition [1] | inhibition [2] | inhibition [3] | inhibition [4] | inhibition [5] | inhibition [6] | inhibition [7] | inhibition [8] | inhibition [9] | inhibition [10] | inhibition [11] | inhibition [12] | inhibition [13] | inhibition [14] | inhibition [15] | inhibition [16] | inhibition [17] | inhibition [18] | inhibition [19] | inhibition [20]
1 | Cc1nnc(-c2ccc(C)c(-c3ccc(C(=O)NCc4ccc(Cl)cc4)cc3)c2)o1 | 3.12% | 3.47% | 1.5% | 2.79% | 1.36% | -0.45% | -1.48% | -6.26% | -0.17% | -1.43% | -4.05% | -0.69% | -2.09% | -2.03% | -9.49% | 2.71% | 6.75% | 1.46% | 1.6% | 5.65%
2 | COc1cc2ncn(-c3cc(OCc4ccccc4C(F)(F)F)c(C(C)=O)s3)c2cc1OC | 1.61% | 1.74% | 2.56% | 0.64% | 4.16% | -0.06% | 5.24% | -1.78% | 8.19% | 2.64% | 4.46% | 7.82% | 9.68% | 3% | 11.9% | 10.5% | 42.8% | 2.18% | 7.42% | 4.05%
3 | NCc1ccc(-n2c(-c3nonc3N)nc3cnccc32)cc1 | 2.81% | 3.11% | 1.99% | 3.14% | 2.31% | 1.78% | 3.57% | -7.21% | 10.1% | 3.62% | 8.79% | 3.64% | 12.4% | 3.83% | 18.8% | 8.16% | 24.2% | 3.62% | 18.2% | 10.1%
4 | Fc1ccc(-c2c(-c3ccncc3)nc3n2CCS3)cc1 | -0.43% | 1.79% | -0.01% | 3.54% | 1.8% | -1.56% | 0.44% | -0.68% | 4.17% | -2.71% | 2.75% | -0.21% | 1.83% | -4.05% | -8.58% | -1.08% | 7.95% | 1.02% | 3.03% | 4.23%
5 | CCc1ccc(Oc2nccc(-c3c(-c4ccc(F)cc4)ncn3C3CCNCC3)n2)cc1 | 3.03% | 1.6% | 2.36% | 1.82% | 3.29% | 6.85% | 4.56% | 1.68% | 4.86% | 3.7% | 2.66% | 3.48% | 2.75% | 1.29% | 3.88% | 4.86% | 8.03% | 1.71% | 15.4% | 2.58%
6 | O=C(Nc1ccc(Oc2ccc3[nH]c(NC(=O)c4ccccc4)nc3c2)cc1)Nc1cc(C(F)(F)F)ccc1F | 52.2% | 5.11% | 35.1% | 8.01% | 41% | 3.06% | 6.27% | -4.63% | 19.2% | 1.31% | 12.4% | 0.59% | 13.9% | 3.42% | 40.8% | 12.8% | 50.2% | 1.6% | 19% | 3.95%
7 | O=C1Nc2ccc(I)cc2C1=Cc1cc(Br)c(O)c(Br)c1 | 7.89% | 2.53% | 5.74% | 1.67% | 6.01% | 7.46% | 6.98% | -1.21% | 13.3% | 3.6% | 9.69% | 1.83% | 3.08% | 0.09% | 4.11% | 4.81% | 7.92% | 0.93% | 3.6% | 31.7%
8 | Fc1ccc(-c2ncn(CCCN3CCOCC3)c2-c2ccncc2)cc1 | -2.74% | -0.51% | -1.43% | -0.42% | -2.77% | 1.42% | 2% | 1.6% | 5.54% | -0.48% | 3.87% | 0.52% | 5.52% | -0.04% | 10.1% | 1.1% | 3.83% | 2.31% | 1.14% | 2.27%
9 | O=C(NCC1CC1)c1ccc(-c2cccc(C(=O)NC3CC3)c2)cc1 | 0.79% | 0.56% | -1.04% | 2.02% | -1.15% | 2.43% | 5.31% | -2.99% | 3.09% | 1.42% | 6.45% | 2.04% | 5.76% | 0.57% | 11.8% | 3.1% | -0.77% | 1.43% | 2.37% | 2.9%
10 | CN1CCN(CCCNc2nc3ccc(Oc4ccc(NC(=O)Nc5cc(C(F)(F)F)ccc5F)cc4)cc3[nH]2)CC1 | 34% | 1.65% | 10.6% | 4.05% | 17.4% | 1% | 5.01% | -2.82% | 20.8% | -1.66% | -0.34% | -0.75% | 4.51% | -5.06% | 23.7% | 15.9% | 53% | 3.12% | 8.26% | 2.15%
11 | COc1cc2ncn(-c3cc(OCCc4ccccc4)c(C(N)=O)s3)c2cc1OC | 3.49% | 1.14% | 8.57% | 2.85% | 14.7% | 2.33% | 3.1% | -3.55% | 6.73% | 2.54% | 8.4% | 3.16% | 7.8% | 1.23% | 8.14% | 25% | 66.7% | 1.21% | 7.11% | 5.29%
12 | CCc1cccc(CC)c1/C=C/c1cncc(C(=O)NC)c1 | 1.65% | 1.04% | 3.79% | 1.36% | 3.49% | 3.65% | 8.4% | -7.46% | -0.69% | 2.26% | 6.42% | -0.55% | 6.73% | 0.82% | 11.7% | 1.38% | 5.08% | 0.77% | 0.32% | 1.73%
13 | COc1ccc2cc(-c3c(-c4ccncc4)nc(-c4ccc(S(C)(=O)=O)cc4C)n3C)ccc2c1 | 0.55% | 2.95% | 3.12% | 2.38% | 4.11% | 3.55% | 5.35% | -5.17% | 8.65% | 2.7% | 17.6% | 4.05% | 16.2% | 1.31% | 12.7% | 43.9% | 95.3% | 0.86% | 0.3% | 4.65%
